Read-out in assay [1]: Epidermal growth factor receptor (EGFR), EGFR (gene 1956)
Kind of assay: BSK_hDFCGF_EGFR: BioMAP Diversity Plus: hDFCGF Assay for Epidermal growth factor receptor (EGFR) Biomarker Activity (AID 2283057). The following applies: primary human foreskin fibroblasts; actives raise or lower the signal. The gist of the method: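 EGFR levels by ELISA in human dermal fibroblast cultures, 24 h post-treatment, fitted bidirectionally versus DMSO. Parallel wells stained with sulforhodamine B to detect overt cytotoxicity.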

Read-out in assay [2]: Interleukin-8 (IL8), CXCL8 (gene 3576)
As to the kind of experiment: BSK_hDFCGF_IL8: BioMAP Diversity Plus: hDFCGF Assay for Interleukin-8 (IL8) Biomarker Activity (AID 2283058). The note with it: primary human foreskin fibroblasts; actives raise or lower the signal. In a few lines: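 Fibroblast monolayers (human foreskin, hDFCGF) received test chemical for 24 h before ELISA detection of IL-8; either increases or decreases relative to DMSO count as activity.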

Assay [3] is described as follows: BSK_hDFCGF_Proliferation: Cell Proliferation Assessment in the BioMAP Diversity Plus: hDFCGF Assay (AID 2283059).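 Also: curves fitted for both rise and fall of signal versus DMSO baseline.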 The following applies: primary human foreskin fibroblasts. The gist of the method: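 Steps: dose primary human dermal fibroblasts (foreskin); […] fix in 10% TCA; stain with 0.1% SRB; read 560 nm; fit gain or loss of signal against DMSO.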

Read-out in assay [4]: Macrophage colony-stimulating factor (MCSF), CSF1 (gene 1435)
As to the kind of experiment: BSK_hDFCGF_MCSF: BioMAP Diversity Plus: hDFCGF Assay for Macrophage colony-stimulating factor (MCSF) Biomarker Activity (AID 2283060). The following applies: primary human foreskin fibroblasts; actives raise or lower the signal. The gist of the method:
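fibroblasts (human foreskin, primary), 24 h post-dose; M-CSF by ELISA; bidirectional fit, DMSO = baseline.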

Read-out in assay [5]: TIMP metallopeptidase inhibitor 1 (TIMP1), TIMP1 (gene 7076)
Kind of assay: BSK_hDFCGF_TIMP1: BioMAP Diversity Plus: hDFCGF Assay for TIMP metallopeptidase inhibitor 1 (TIMP1) Biomarker Activity (AID 2283062). The note with it: primary human foreskin fibroblasts; actives raise or lower the signal. The gist of the method: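 Bidirectional curve fitting against DMSO baseline yielded this endpoint, based on ELISA detection of TIMP-1 in primary human foreskin fibroblasts exposed to compound for 24 h.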

Read-out in assay [6]: Monokine induced gamma interferon (MIG), CXCL9 (gene 4283)
As to the kind of experiment: BSK_hDFCGF_MIG: BioMAP Diversity Plus: hDFCGF Assay for Monokine induced gamma interferon (MIG) Biomarker Activity (AID 2283063). The following applies: primary human foreskin fibroblasts; actives raise or lower the signal. The gist of the method: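 Endpoint derived by bidirectional fitting relative to DMSO; MIG quantified via ELISA in primary human foreskin fibroblasts harvested 24 h after dosing.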

Read-out in assay [7]: Matrix Metallopeptidase 1 (MMP1), MMP1 (gene 4312)
As to the kind of experiment: BSK_hDFCGF_MMP1: BioMAP Diversity Plus: hDFCGF Assay for Matrix Metallopeptidase 1 (MMP1) Biomarker Activity (AID 2283064). The note with it: primary human foreskin fibroblasts; actives raise or lower the signal. The gist of the method: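 MMP1 levels quantified by ELISA 24 h after dosing human dermal fibroblast cultures, with parallel SRB total-protein staining for overt cytotoxicity. Data fitted in both directions against DMSO baseline.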

Read-out in assay [8]: Vascular cell adhesion molecule 1 (VCAM1), VCAM1 (gene 7412)
As to the kind of experiment: BSK_hDFCGF_VCAM1: BioMAP Diversity Plus: hDFCGF Assay for Vascular cell adhesion molecule 1 (VCAM1) Biomarker Activity (AID 2283065). The note with it: primary human foreskin fibroblasts; actives raise or lower the signal. In a few lines:
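Measured after 24 h chemical treatment of primary human skin fibroblasts, VCAM-1 was detected by ELISA and concentration-response analysed in both directions versus DMSO vehicle.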

Read-out in assay [9]: Plasminogen activator inhibitor-1 (PAI1), SERPINE1 (gene 5054)
Kind of assay: BSK_hDFCGF_PAI1: BioMAP Diversity Plus: hDFCGF Assay for Plasminogen activator inhibitor-1 (PAI1) Biomarker Activity (AID 2283066). The note with it: primary human foreskin fibroblasts; actives raise or lower the signal. In a few lines: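 PAI-1 levels in human dermal foreskin fibroblasts were quantified by ELISA 24 h after dosing, with gain or loss analysed against DMSO. Overt cytotoxicity was checked by sulforhodamine B total-protein staining in parallel cultures.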

Read-out in assay [10]: Intercellular Adhesion Molecule 1 (ICAM1), ICAM1 (gene 3383)
Kind of assay: BSK_KF3CT_ICAM1: BioMAP Diversity Plus: KF3CT Assay for Intercellular Adhesion Molecule 1 (ICAM1) Biomarker Activity (AID 2283067). The following applies: primary human keratinocytes with fibroblasts; actives raise or lower the signal. In a few lines: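 Bidirectional curve fitting against a DMSO baseline was applied to ICAM-1 ELISA signal from primary human skin co-cultures harvested 24 h after treatment, with SRB staining of parallel wells for overt cytotoxicity.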

Read-out in assay [11]: Interferon-gamma inducible Protein 10 (IP10), CXCL10 (gene 3627)
As to the kind of experiment: BSK_KF3CT_IP10: BioMAP Diversity Plus: KF3CT Assay for Interferon-gamma inducible Protein 10 (IP10) Biomarker Activity (AID 2283068). The note with it: primary human keratinocytes with fibroblasts; actives raise or lower the signal. The gist of the method:
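KF3CT co-culture (keratinocytes + foreskin fibroblasts), 24 h compound, IP-10 by ELISA; bidirectional fit vs DMSO baseline.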

Assay [12] is described as follows: BSK_KF3CT_SRB: Viability Assessment in the BioMAP Diversity Plus: KF3CT Assay (AID 2283069).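 Also: read 24 h after compound addition.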 The note with it: primary human keratinocytes with fibroblasts. In a few lines: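 Cytotoxicity was gauged by SRB staining (0.1% SRB, 10% TCA fixation, 560 nm) of parallel cultures at 24 h. The cells were primary human skin keratinocytes co-cultured with fibroblasts, and activity was fitted in both directions against DMSO.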

Read-out in assay [13]: Interleukin-1 alpha (IL1a), IL1A (gene 3552)
Kind of assay: BSK_KF3CT_IL1a: BioMAP Diversity Plus: KF3CT Assay for Interleukin-1 alpha (IL1a) Biomarker Activity (AID 2283070). The following applies: primary human keratinocytes with fibroblasts; actives raise or lower the signal. The gist of the method: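 IL-1a was detected by ELISA 24 h after chemical treatment of a co-culture of human skin keratinocytes and foreskin fibroblasts. Gain or loss of signal was fitted against the DMSO baseline.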

Read-out in assay [14]: Transforming growth factor beta 1 (TGFb1), TGFB1 (gene 7040)
Kind of assay: BSK_KF3CT_TGFb1: BioMAP Diversity Plus: KF3CT Assay for Transforming growth factor beta 1 (TGFb1) Biomarker Activity (AID 2283072). The following applies: primary human keratinocytes with fibroblasts; actives raise or lower the signal. In a few lines:
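ELISA quantifies TGF-b1 at 24 h post-dose in a primary human skin co-culture of keratinocytes and fibroblasts, with gain or loss judged against DMSO. Parallel SRB total-protein staining flags overt cytotoxicity.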

Read-out in assay [15]: C-C motif chemokine 2 (Homo sapiens) (UniProt P13500)
Kind of assay: BSK_KF3CT_MCP1: BioMAP Diversity Plus: KF3CT Assay for Monocyte Chemoattractant Protein 1 (MCP1/CCL2) Biomarker Activity (AID 2283073). The note with it: primary human keratinocytes with fibroblasts; actives raise or lower the signal. The gist of the method:
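Biomarker MCP-1 is measured by ELISA in primary human keratinocytes co-cultured with foreskin fibroblasts, 24 h after chemical treatment; DMSO serves as the negative control and activity baseline.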

Read-out in assay [16]: Matrix Metallopeptidase 9 (MMP9), MMP9 (gene 4318)
Kind of assay: BSK_KF3CT_MMP9: BioMAP Diversity Plus: KF3CT Assay for Matrix Metallopeptidase 9 (MMP9) Biomarker Activity (AID 2283074). The following applies: primary human keratinocytes with fibroblasts; actives raise or lower the signal. The gist of the method: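 MMP-9 quantified by ELISA after 24 h chemical treatment of primary human skin keratinocyte/fibroblast co-cultures; gain or loss fitted against DMSO, with parallel SRB staining (0.1% SRB, 560 nm) for overt cytotoxicity.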

Read-out in assay [17]: urokinase plasminogen activator (uPA), PLAU (gene 5328)
Kind of assay: BSK_KF3CT_uPA: BioMAP Diversity Plus: KF3CT Assay for urokinase plasminogen activator (uPA) Biomarker Activity (AID 2283075). The note with it: primary human keratinocytes with fibroblasts; actives raise or lower the signal. In a few lines: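 ELISA read-out of uPA 24 h after dosing human skin keratinocytes co-cultured with foreskin fibroblasts. Signal change fitted both ways relative to DMSO; sulforhodamine B on parallel cultures marks overt cytotoxicity.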

Read-out in a further assay: CD40, CD40 (gene 958)
As to the kind of experiment: BSK_LPS_CD40: BioMAP Diversity Plus: LPS Assay for CD40 Biomarker Activity (AID 2283076). The following applies: primary human HUVEC with PBMC; actives raise or lower the signal. The gist of the method: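 Using a multiplexed primary human co-culture (umbilical vein endothelium plus PBMC), CD40 was read by ELISA 24 h after dosing, with cytotoxicity tracked by sulforhodamine B staining of parallel cultures and activity fitted bidirectionally versus DMSO.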

Read-out in assay [18]: TIMP metallopeptidase inhibitor 2 (TIMP2), TIMP2 (gene 7077)
As to the kind of experiment: BSK_KF3CT_TIMP2: BioMAP Diversity Plus: KF3CT Assay for TIMP metallopeptidase inhibitor 2 (TIMP2) Biomarker Activity (AID 2283071). The note with it: primary human keratinocytes with fibroblasts; actives raise or lower the signal. The gist of the method:
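TIMP-2 measured by ELISA at 24 h in human keratinocyte/fibroblast primary co-cultures exposed to chemicals. Both increases and decreases were fitted against DMSO. Parallel cultures were stained with SRB for total protein as an overt-cytotoxicity check.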

Activity calls are given as the source filed them. The calls were made as follows: active = hit-call score of the fitted dose curve at least 0.9, where 1 is the maximum; inactive = score below 0.9.

Drawing on PubChem BioAssay (EPA / NIEHS), this text covers outcome and AC50 for four compounds.

Take `O=C1NC(=O)C(c2ccccc2)(c2ccccc2)N1`: the outcome in [1], in assay [2], in assay [3], in assay [4], in assay [5] and in [6] was inactive. The result in [7], in assay [8], in assay [9], in assay [10], in assay [11] and in assay [12] was inactive. For the same compound, the outcome is “inactive” in assay [13]; “inactive” in [14]; “inactive” in assay [15]; “inactive” in assay [16]; “inactive” in [17]; “inactive” with CD40, CD40 (gene 958).

What is called AC50 is the concentration at which the activity in the assay is half-maximal. With `CCCCCCC(CCCCCCCCCCC(=O)OCC(COC(C)=O)OC(C)=O)OC(C)=O` (configuration not stated), the result in [1], in assay [2], in [4], in [5], in [6] and in assay [7] was inactive. Moreover, the result in assay [10], in assay [11], in assay [12], in [13], in [18] and in [14] was inactive. Further, the outcome is “inactive” in [15]; “inactive” in assay [16]; “inactive” in assay [17]; “inactive” in the assay with CD40, CD40 (gene 958). The results for the AC50 in [3] and in assay [9] were 3.11 µM (active) and 0.818 µM (active), respectively.

Regarding `c1ccc2occc2c1`, the result in [1], in assay [2], in assay [3], in assay [4], in assay [5] and in [6] was inactive. The result in assay [7], in [9], in assay [10], in assay [11], in [12] and in assay [13] was inactive. For the same compound, the outcome in assay [18] is “inactive”; in [14], “inactive”; in assay [15] it was “inactive”; in [16] it was “inactive”; in assay [17] it was “inactive”; with CD40, CD40 (gene 958), “inactive”.

On to `CO[C@@H]1COCC[C@@H]1N[C@@H]1CC[C@@](C(=O)N2CCc3ncc(C(F)(F)F)cc3C2)(C(C)C)C1`, for which the result in assay [1], in assay [2], in assay [3], in assay [4], in assay [5] and in [6] was inactive. Further, the outcome in assay [7], in assay [8], in [9], in [10], in assay [11] and in [12] was inactive. Also, the outcome was “inactive” in [13]; “inactive” in assay [14]; “inactive” in assay [15]; “inactive” in [16]; “inactive” in assay [17]; “inactive” in the assay with CD40, CD40 (gene 958).
